Records with an inconclusive call do not appear. The source made the active and inactive calls. Calls come from the whole dose curve; as a rule, active = well fitted curve in the direction sought with a large enough effect; inconclusive = small, poorly fitted or top-dose-only effect, or another doubt; inactive = no such curve, though single readings can be large; an effect the other way counts as inactive or inconclusive.
Assays:
[1] = Primary qHTS for inhibitors of nuclear receptor binding SET domain protein 2 (NSD2) in an RCH-ACV wild type WT cells (2C) (AID 1645877); note: nearly all actives have a fitted effect of over 70% in size
[2] = biological target: Glutathione peroxidase 1 (Homo sapiens) (UniProt P07203); assay: Primary qHTS Assay for Inhibitors of Recombinant Selenoprotein Glutathione Peroxidase 1 (GPX1) (AID 1845191); note: nearly all actives have a fitted effect of over 65% in size
Sequence of Glutathione peroxidase 1 (Homo sapiens) (P07203 whole entry, looked up): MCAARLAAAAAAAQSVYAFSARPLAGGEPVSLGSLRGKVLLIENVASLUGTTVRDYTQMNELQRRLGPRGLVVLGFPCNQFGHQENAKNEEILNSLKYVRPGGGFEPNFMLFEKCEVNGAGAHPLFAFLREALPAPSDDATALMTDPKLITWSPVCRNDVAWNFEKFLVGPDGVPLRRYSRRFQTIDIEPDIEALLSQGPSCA
Summary of the method: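 GR-coupled readout: NADPH consumption tracked by fluorescence, ex 340/em 450 nm, at t=0 and after 15 min at RT. Final mix 10 nM GPX1, 1 mM GSH, 0.5 mM CHP, 0.5 mM NADPH, 100 nM GR, 0.01% BSA, following 30 min enzyme–compound preincubation.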

[3] = biological target: Phospholipid hydroperoxide glutathione peroxidase GPX4 (Homo sapiens) (UniProt P36969); assay: Primary qHTS Assay for Inhibitors of Recombinant Selenoprotein Glutathione Peroxidase 4 (GPX4) (AID 1845192); note: nearly all actives have a fitted effect of over 65% in size
Sequence of Phospholipid hydroperoxide glutathione peroxidase GPX4 (Homo sapiens) (P36969 whole entry, looked up): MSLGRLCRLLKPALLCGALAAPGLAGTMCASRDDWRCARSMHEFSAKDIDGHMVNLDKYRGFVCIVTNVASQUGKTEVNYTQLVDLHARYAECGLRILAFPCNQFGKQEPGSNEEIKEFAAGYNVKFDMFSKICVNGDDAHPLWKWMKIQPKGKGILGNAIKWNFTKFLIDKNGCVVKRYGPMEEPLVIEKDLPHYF
Summary of the method: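 Steps: GPX4 plus compound, 30 min RT; add GR/GSH/NADPH master mix; start with cumene hydroperoxide; read 340/450 nm fluorescence at 0 and 15 min. Finals were 200 nM GPX4, 1 mM GSH, 0.5 mM CHP, 0.5 mM NADPH, 100 nM GR.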

[4] = biological target: Luciferin 4-monooxygenase (Photinus pyralis) (UniProt P08659); assay: Primary firefly luciferase (FLuc) qHTS assay for identification of artifact compounds. (AID 1845220); note: nearly all actives have a fitted effect of over 60% in size
Summary of the method: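 Enzymatic FLuc inhibition assay: compounds pre-exposed to luciferin/ATP (10 uM each) for 15 min, then purified P. pyralis enzyme at 10 nM added. Read-out: luminescence at 5 min.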

[5] = system: Nanoluciferase (engineered Oplophorus gracilirostris luciferase); assay: Primary Nanoluciferase (NLuc) qHTS assay for identification of artifact compounds. (AID 1845222);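 note: NLuc secreted into diluted conditioned medium of S16 cells; series mostly up to about 54 µM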
Summary of the method: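 S16 cell supernatant NLuc, 1:55; cpds qHTS; 15 min RT dark; Nano-Glo substrate 1:100, 5 min; luminescence; Hill fit of % inhibition.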

[6] = Primary redox qHTS assay for identification of artifact compounds. (AID 1845223)
Summary of the method: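 Redox-cycling detection via DTT (250 uM final) oxidation coupled to Amplex Red (25 uM)/HRP (250 mU/mL) in HBSS. 15 min preincubation plus 30 min after DTT, room temperature. Ex/Em 525/598 nm; 4-parameter Hill fit against DMSO and 10 uM DA3003.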

Measured: Potency

CC(Cc1cc2c(c(C(N)=O)c1)N(CCCO)CC2)NCCOc1ccccc1OCC(F)(F)F (stereo unspecified)
inactive: all assays above

CC(C)c1ccc2c(c1)C(=O)CC1[C@@](C)(C(=O)O)CCC[C@]21C (stereo partly specified)
inactive: all assays above

COC(=O)CC(O)CC(O)/C=C/c1c(C)ccc2c1C(O)CC(C)C2 (stereo unspecified)
inactive: all assays above

CC1(O)CCCC2(C)C1CCC13CC(CO)C(CCC12)C3 (stereo unspecified)
inactive: all assays above

CC1C(=O)OCC2=CCN3CCC(OC(=O)C(C)(O)C1(C)O)C23 (stereo unspecified)
inactive: all assays above

O=C(NCc1ccc(S(=O)(=O)c2cc(F)cc(F)c2)cc1)c1ccc2nccn2c1
inactive: all assays above

O=C(O)c1ccc(OC2OC(CO)C(O)C(O)C2O)cc1 (stereo unspecified)
inactive: all assays above

COC1C(CO)OC(n2cnc3c(=O)[nH]cnc32)C1O (stereo unspecified)
inactive: all assays above

C=C1[C@@H]2CC[C@@H]3[C@@](CCC4C(C(=O)O)(C(=O)O)C[C@@H](O[C@@H]5O[C@H](CO)[C@@H](O)[C@H](O)[C@H]5OC(=O)CC(C)C)C[C@]43C)(C2)[C@H]1O (stereo partly specified)
inactive: all assays above

O=S(=O)(c1ccc(S(=O)(=O)n2cnc3ccccc32)cc1)N1CCCCCC1
inactive: all assays above

CC1(C)CC[C@]2(C(=O)O[C@@H]3O[C@H](CO)[C@@H](O)[C@H](O)[C@H]3O)CC[C@]3(C)C(=CCC4[C@@]5(C)C[C@@H](O)[C@H](O)C(C)(C)C5[C@H](O)C[C@]43C)[C@@H]2[C@@H]1O (stereo partly specified)
inactive: all assays above

From PubChem BioAssay (NCATS)
